# Results reported in PubChem BioAssay.
# Values without a mark were called inactive. The list shows a part of the results. Active and inactive are the calls of the source.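 How the source made its calls, unless noted: active means inhibition above a cutoff equal to the mean inhibition of all tested compounds plus 3 SD (cut at about 30% in these data); inactive means the rest.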
# Experiments:
# [1] = target: Bcl-2-like protein 1 (Homo sapiens) (UniProt Q07817); assay: Bcl-xL BH3-peptide displacement, hit confirmation – biochemical, fluorescence polarization, counter-screen for MCL1 inhibitor project (AID 2166); settings: GST-Bcl-xL / FITC-Bim BH3 peptide FP binding; at 10.9 µM; stronger effect = higher value
# Bcl-2-like protein 1 (Homo sapiens), sequence (Q07817 whole entry, looked up): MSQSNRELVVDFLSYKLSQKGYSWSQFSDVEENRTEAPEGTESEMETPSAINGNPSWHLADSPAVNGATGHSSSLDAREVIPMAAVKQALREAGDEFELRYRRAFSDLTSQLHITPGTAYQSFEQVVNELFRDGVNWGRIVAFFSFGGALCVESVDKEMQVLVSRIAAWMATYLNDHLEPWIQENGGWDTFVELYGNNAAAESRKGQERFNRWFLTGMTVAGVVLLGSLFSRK
# [2] = target: Induced myeloid leukemia cell differentiation protein Mcl-1 (Homo sapiens) (UniProt Q07820); assay: MCL1-BIM peptide interaction disruptors – biochemical, fluorescence polarization, triplicate, confirmation (AID 2168;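 active means inhibition above the average of all tested compounds plus 3 SD, cut at about 40% in these data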;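 further: 0% = DMSO wells and 100% = unlabeled Bim-BH3 control peptide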); settings: GST-MCL1 / FITC-Bim-BH3 fluorescence polarization; at 10.9 µM; stronger effect = higher value
# Induced myeloid leukemia cell differentiation protein Mcl-1 (Homo sapiens), sequence (Q07820 whole entry, looked up): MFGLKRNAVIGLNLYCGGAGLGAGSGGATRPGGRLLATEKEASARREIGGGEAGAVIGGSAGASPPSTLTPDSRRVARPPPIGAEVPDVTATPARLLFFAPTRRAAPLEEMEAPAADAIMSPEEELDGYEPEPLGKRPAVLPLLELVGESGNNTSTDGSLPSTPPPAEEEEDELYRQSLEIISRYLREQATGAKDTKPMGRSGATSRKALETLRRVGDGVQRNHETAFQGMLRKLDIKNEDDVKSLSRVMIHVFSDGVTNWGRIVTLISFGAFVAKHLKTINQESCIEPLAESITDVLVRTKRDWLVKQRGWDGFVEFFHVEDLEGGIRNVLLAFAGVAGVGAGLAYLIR
# [3] = target: Protein-arginine deiminase type-4 (Homo sapiens) (UniProt Q9UM07); assay: protein arginine deiminase 4 blockade, retest – biochemical, fluorescence polarization, confirmation (AID 488796;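 active means mean inhibition across replicates above the hit cutoff set by the earlier primary screen, cut at about 15% in these data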;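 further: inhibitors block active-site labeling by the probe so polarization falls; 0% = PAD4 with probe and DMSO and 100% = probe without PAD4 enzyme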); settings: recombinant PAD4, RCA probe fluorescence polarization; at 6.36 µM; stronger effect = higher value
# Protein-arginine deiminase type-4 (Homo sapiens), sequence (Q9UM07 whole entry, looked up): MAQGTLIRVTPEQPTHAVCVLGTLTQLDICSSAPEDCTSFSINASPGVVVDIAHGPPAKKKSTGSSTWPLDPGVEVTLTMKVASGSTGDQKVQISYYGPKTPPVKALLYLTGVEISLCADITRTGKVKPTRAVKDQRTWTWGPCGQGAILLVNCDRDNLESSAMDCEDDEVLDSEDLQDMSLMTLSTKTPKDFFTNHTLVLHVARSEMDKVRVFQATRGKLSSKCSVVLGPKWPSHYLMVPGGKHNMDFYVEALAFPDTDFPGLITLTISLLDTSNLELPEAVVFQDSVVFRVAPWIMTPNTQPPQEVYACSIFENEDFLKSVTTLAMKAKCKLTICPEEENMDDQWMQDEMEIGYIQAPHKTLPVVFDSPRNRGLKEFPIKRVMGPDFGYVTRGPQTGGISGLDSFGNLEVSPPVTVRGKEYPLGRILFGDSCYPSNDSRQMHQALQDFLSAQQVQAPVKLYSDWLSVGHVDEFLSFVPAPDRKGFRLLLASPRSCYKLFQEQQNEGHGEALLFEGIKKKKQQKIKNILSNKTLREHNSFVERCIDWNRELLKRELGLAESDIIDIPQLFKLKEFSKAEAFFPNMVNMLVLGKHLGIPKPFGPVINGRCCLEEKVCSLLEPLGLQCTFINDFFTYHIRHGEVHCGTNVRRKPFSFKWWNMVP
# [4] = target: Oxysterols receptor LXR-beta (Homo sapiens) (UniProt P55055); assay: nonspecific reporter activation via LXR – cell-based, luminescence, HEK293, H. contortus campaign, counter-screen for hcDAF-12 agonist project, confirmation (AID 743027;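 active means mean percent activation of the reporter above a cutoff set as the average over tested compounds plus their standard deviation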); settings: HEK293 Gal4-LXR tk-luc reporter, 24 h, at 6.8 µM, stronger effect = higher value, normalized: DMSO 0%, positive control 100%
# Oxysterols receptor LXR-beta (Homo sapiens), sequence (P55055 whole entry, looked up, the tested form may be a part): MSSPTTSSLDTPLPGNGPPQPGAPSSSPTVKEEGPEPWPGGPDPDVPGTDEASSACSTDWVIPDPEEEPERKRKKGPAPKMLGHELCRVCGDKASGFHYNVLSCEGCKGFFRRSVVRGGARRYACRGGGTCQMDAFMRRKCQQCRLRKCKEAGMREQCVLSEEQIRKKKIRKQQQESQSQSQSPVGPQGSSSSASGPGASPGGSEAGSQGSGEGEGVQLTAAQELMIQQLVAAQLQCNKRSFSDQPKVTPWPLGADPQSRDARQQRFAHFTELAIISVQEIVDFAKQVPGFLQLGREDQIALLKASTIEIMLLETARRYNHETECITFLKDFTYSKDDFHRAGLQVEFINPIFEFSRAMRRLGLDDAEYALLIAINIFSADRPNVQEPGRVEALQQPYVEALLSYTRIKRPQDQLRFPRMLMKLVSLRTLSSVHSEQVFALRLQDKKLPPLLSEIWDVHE
# [5] = system: Nuclear hormone receptor DAF-12 (Haemonchus contortus); assay: hcDAF-12 luciferase reporter activation, retest – cell-based, luminescence, HEK293, lit1-tk-luc, triplicate, confirmation (AID 743032;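 active means mean activation across triplicate tests above the threshold derived from the earlier primary screen, cut at about 5.5% in these data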;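 further: 0% = DMSO only wells and 100% = 3 µM Δ7-dafachronic acid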); settings: HEK293 hcDAF-12 lit1-tk-luc reporter, at 6.8 µM, stronger effect = higher value, % of Δ7-dafachronic acid response
# [6] = target: Protein phosphatase methylesterase 1 (Homo sapiens) (UniProt Q9Y570); assay: human PME-1 methylesterase inhibition confirmation – biochemical, fluorescence polarization, FP-Rh probe, triplicate (AID 2171;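 active means inhibition above the hit cutoff set in the earlier primary screen, cut at about 27% in these data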;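 further: 0% = enzyme with DMSO and 100% = wells lacking PME-1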); settings: recombinant PME-1, FP-Rh probe fluorescence polarization; at 5.9 µM; stronger effect = higher value
# Protein phosphatase methylesterase 1 (Homo sapiens), sequence (Q9Y570 whole entry, looked up): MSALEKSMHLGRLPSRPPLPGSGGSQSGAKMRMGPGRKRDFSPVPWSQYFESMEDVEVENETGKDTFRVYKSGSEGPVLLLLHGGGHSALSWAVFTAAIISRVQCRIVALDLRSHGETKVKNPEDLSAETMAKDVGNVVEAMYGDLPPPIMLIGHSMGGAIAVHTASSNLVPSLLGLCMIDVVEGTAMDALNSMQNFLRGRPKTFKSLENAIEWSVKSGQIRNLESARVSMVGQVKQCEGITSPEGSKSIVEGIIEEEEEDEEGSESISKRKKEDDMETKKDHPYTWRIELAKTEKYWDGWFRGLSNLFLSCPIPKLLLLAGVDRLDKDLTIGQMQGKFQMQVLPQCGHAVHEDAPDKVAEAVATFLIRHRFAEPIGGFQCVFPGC
# [7] = target: Insulin-degrading enzyme (Homo sapiens) (UniProt P14735); assay: cellular IDE Abeta-cleavage inhibition – fluorescence polarization, HEK cells, FAbetaB substrate, confirmation (AID 435028;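 active means mean inhibition across triplicate wells above the cutoff set by the earlier primary insulin-degrading enzyme screen, cut at about 16% in these data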;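 further: 0% = DMSO wells and 100% = 60 µM reference IDE inhibitor Ii1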); settings: at 5.59 µM, stronger effect = higher value
# Insulin-degrading enzyme (Homo sapiens), sequence (P14735 whole entry, looked up): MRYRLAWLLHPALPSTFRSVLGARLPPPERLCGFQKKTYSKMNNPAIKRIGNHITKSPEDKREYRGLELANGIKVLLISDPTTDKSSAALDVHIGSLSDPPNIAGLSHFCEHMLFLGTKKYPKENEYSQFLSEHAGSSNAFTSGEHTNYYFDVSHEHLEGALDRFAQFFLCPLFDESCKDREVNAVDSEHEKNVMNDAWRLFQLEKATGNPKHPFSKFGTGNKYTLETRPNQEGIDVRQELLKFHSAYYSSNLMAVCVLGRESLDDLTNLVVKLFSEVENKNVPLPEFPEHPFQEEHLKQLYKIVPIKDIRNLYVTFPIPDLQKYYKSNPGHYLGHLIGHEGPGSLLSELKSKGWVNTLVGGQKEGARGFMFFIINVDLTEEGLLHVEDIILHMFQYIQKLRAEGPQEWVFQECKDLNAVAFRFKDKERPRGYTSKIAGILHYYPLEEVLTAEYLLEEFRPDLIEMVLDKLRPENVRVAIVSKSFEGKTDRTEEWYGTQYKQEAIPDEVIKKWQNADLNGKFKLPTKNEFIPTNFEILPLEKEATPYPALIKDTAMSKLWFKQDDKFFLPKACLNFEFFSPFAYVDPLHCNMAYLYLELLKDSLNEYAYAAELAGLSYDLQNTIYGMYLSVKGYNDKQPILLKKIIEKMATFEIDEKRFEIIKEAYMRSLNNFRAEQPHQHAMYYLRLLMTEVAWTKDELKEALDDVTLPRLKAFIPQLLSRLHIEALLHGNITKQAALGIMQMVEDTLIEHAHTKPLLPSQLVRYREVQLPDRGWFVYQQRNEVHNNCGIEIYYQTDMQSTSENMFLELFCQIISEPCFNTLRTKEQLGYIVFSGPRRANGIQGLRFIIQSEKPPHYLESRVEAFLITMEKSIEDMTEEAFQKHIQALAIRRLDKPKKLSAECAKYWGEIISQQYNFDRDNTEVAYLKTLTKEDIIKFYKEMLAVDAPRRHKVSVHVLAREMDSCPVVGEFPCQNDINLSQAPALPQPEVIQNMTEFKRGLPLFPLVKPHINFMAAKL
# [8] = HEK cell viability loss – luminescence, cytotoxicity control for IDE inhibitor project (AID 449730; in the data active means inhibition above about 22%;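 further: 0% = vehicle wells and 100% = reference cytotoxic drug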); settings: HEK293 cytotoxicity, ATP luminescence; at 5.59 µM; stronger effect = higher value
# [9] = target: Platelet-activating factor acetylhydrolase (Homo sapiens) (UniProt Q13093); assay: inhibition of plasma PAF acetylhydrolase – biochemical, fluorescence polarization, human, confirmation (AID 463230;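 active means mean inhibition of the triplicate above the hit cutoff set for the earlier primary screen, cut at about 25% in these data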;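 further: 0% = enzyme with DMSO and 100% = wells lacking pPAFAH enzyme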); settings: recombinant pPAFAH, FP-Rh probe fluorescence polarization; at 3.39 µM; stronger effect = higher value
# Platelet-activating factor acetylhydrolase (Homo sapiens), sequence (Q13093 whole entry, looked up): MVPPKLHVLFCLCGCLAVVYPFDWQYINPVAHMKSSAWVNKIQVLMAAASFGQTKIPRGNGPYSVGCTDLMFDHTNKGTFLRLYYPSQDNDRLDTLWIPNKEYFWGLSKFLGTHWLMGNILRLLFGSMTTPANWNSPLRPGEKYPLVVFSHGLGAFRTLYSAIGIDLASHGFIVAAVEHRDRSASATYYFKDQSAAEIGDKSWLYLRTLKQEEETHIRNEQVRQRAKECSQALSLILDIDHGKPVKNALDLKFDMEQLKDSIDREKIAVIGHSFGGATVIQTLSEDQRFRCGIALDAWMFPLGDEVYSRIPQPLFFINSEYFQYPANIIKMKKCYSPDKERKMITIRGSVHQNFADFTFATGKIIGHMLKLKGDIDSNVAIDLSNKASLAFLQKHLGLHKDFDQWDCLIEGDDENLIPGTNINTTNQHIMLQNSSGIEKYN
# [10] = target: (Lyso)-N-acylphosphatidylethanolamine lipase (Mus musculus) (UniProt Q8VD66); assay: mouse ABHD4 hydrolase blockers, triplicate – biochemical, fluorescence polarization, confirmation (AID 720658;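 active means mean inhibition across replicates above the hit cutoff set in the primary screen, cut at about 30% in these data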;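 further: 0% = wild-type ABHD4 with DMSO and 100% = catalytically dead S159A mutant with DMSO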); settings: purified mABHD4, FP-Rh probe fluorescence polarization; at 8.92 µM; stronger effect = higher value
# (Lyso)-N-acylphosphatidylethanolamine lipase (Mus musculus), sequence (Q8VD66 whole entry, looked up): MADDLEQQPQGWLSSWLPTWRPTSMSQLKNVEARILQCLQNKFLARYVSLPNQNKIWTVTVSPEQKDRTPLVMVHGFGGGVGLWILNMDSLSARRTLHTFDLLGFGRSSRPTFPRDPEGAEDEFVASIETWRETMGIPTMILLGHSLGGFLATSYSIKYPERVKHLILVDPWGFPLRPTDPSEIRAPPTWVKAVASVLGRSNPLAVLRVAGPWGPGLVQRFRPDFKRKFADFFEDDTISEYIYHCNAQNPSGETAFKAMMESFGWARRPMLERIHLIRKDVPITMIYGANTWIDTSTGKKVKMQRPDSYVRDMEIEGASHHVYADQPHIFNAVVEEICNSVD
# [11] = reduced OD of T4-infected AddAB+ E. coli – absorbance, E. coli V3065, T4 phage, triplicate, AddAB inhibitor project, confirmation (AID 488942;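 active means mean inhibition above a set limit taken from the earlier primary screen, cut at about 13% in these data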;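 further: higher means less bacterial growth since AddAB block lets phage replicate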); settings: E. coli V3065 expressing H. pylori AddAB, at 11.9 µM, stronger effect = higher value, T4 phage with gene 2 nonsense mutations
# [12] = reduced OD of phage-infected RecBCD+ V66 E. coli – absorbance, mutant T4 phage, counter-screen for AddAB inhibitor project (AID 488955;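 active means mean inhibition above the mean of solvent-only control wells plus 3 SD, cut at about 4% in these data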;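 further: optical density read after an 18 h incubation at 37 °C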); settings: OD growth, at 11.9 µM, stronger effect = higher value
# [13] = bacterial growth inhibitors – absorbance, counter-screen for AddAB inhibitor project, confirmation (AID 488956; in the data active means inhibition above about 25%); settings: bacterial viability, absorbance (AddAB counterscreen); at 11.9 µM; stronger effect = higher value
# [14] = reduced OD of V66 E. coli with T4 gene 2 phage – absorbance, RecBCD inhibitor project, confirmation (AID 651982;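 active means mean inhibition over triplicates exceeding the hit threshold derived in the original primary screen, cut at about 11% in these data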); settings: E. coli V66 + T4 2- phage, growth OD; at 11.9 µM; stronger effect = higher value
# [15] = bacterial growth inhibition – absorbance, high throughput, counter-screen for RecBCD inhibitor project (AID 651983; in the data active means inhibition above about 20%;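 further: E. coli strain V66 grown with compound alone and no phage infection; 0% = bacteria with DMSO vehicle only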); settings: E. coli viability, absorbance (OD) growth; at 11.9 µM; stronger effect = higher value
# [16] = reduced optical density, T4-challenged addAB+ bacteria – absorbance, E. coli V3065, T4 phage, counter-screen for RecBCD inhibitor project, confirmation (AID 651984;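 active means mean inhibition above the solvent-only control wells' mean plus 3 SD, cut at about 22% in these data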;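 further: higher means less bacterial growth from phage killing when AddAB is blocked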); settings: E. coli expressing H. pylori AddAB + T4 phage, OD growth; at 11.9 µM; stronger effect = higher value; gene 2 mutant T4, recBCD-deleted host
# [17] = BSA probe fluorescence interference – biochemical, TAMRA-labeled BSA, counter-screen for TCR-CD3 interaction inhibitor project (AID 652035; in the data active means inhibition above about 23%;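 further: 0% = buffer low control and 100% = reference high control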); settings: TAMRA-labeled BSA probe fluorescence counterscreen; at 9.4 µM; stronger effect = higher value
# [18] = system: T-cell receptor (TCR)-CD3 interaction, human; assay: blockers of TCR binding to CD3 – biochemical, fluorescence, TAMRA-labeled TCR probe, confirmation (AID 652036; in the data active means inhibition above about 19%); settings: TAMRA-labeled TCR probe fluorescence binding assay; at 9.4 µM; stronger effect = higher value
# [19] = target: Nuclear receptor coactivator 3 (Homo sapiens) (UniProt Q9Y6Q9); assay: NCOA3 GAL4-fusion reporter inhibition – cell-based, luminescence, quadruplicate, confirmation (AID 588792;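 active means mean inhibition over 43.08%, the solvent-only control mean plus 3 SD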;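 further: 0% = DMSO treated cells and 100% = gossypol at 36 µM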); settings: HEK293 GAL4-SRC3 luciferase reporter, at 3.6 µM, stronger effect = higher value
# [20] = system: transactivating tegument protein VP16 (Human herpesvirus 1), Gal4-VP16 luciferase reporter; assay: repression of VP16-driven luciferase reporter – cell-based, luminescence, high throughput, counter-screen for SRC3 inhibitor project (AID 588794; in the data active means inhibition above about 30%); settings: mammalian cells, at 3.6 µM, stronger effect = higher value
# [21] = target: Nuclear receptor coactivator 1 (Homo sapiens) (UniProt Q15788); assay: NCOA1 GAL4-fusion reporter inhibition – cell-based, luminescence, quadruplicate, confirmation (AID 588820;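 active means mean inhibition above 46.68%, the untreated control wells mean plus 3 SD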;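 further: 0% = DMSO wells and 100% = gossypol 36 µM treated wells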); settings: HEK293 GAL4-SRC1 luciferase reporter, at 3.6 µM, stronger effect = higher value
# [22] = repression of VP16-driven luciferase reporter – cell-based, luminescence, high throughput, counter-screen for SRC1 inhibitor project (AID 588824; in the data active means inhibition above about 25%); settings: cell-based VP16 transactivation luciferase luminescence; at 3.6 µM; stronger effect = higher value
# [23] = StAR promoter reporter inhibitors, counter-screen for LRH-1 inverse agonist project, cell-based, luminescence, high throughput (AID 651611; in the data active means inhibition above about 28%); settings: StAR promoter luciferase reporter counterscreen, at 3.6 µM, stronger effect = higher value
# [24] = target: Nuclear receptor subfamily 5 group A member 2 (Homo sapiens) (UniProt O00482); assay: NR5A2 activity suppression in reporter cells – cell-based, luminescence, confirmation (AID 651613; in the data active means inhibition above about 42%;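 further: HEK293T cells co-transfected with LRH-1 and StAR promoter luciferase reporter; 0% = vehicle wells and 100% = parental cells lacking receptor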); settings: cell-based LRH-1 luciferase reporter, inverse agonism; at 3.6 µM; stronger effect = higher value
# Nuclear receptor subfamily 5 group A member 2 (Homo sapiens), sequence (O00482 whole entry, looked up): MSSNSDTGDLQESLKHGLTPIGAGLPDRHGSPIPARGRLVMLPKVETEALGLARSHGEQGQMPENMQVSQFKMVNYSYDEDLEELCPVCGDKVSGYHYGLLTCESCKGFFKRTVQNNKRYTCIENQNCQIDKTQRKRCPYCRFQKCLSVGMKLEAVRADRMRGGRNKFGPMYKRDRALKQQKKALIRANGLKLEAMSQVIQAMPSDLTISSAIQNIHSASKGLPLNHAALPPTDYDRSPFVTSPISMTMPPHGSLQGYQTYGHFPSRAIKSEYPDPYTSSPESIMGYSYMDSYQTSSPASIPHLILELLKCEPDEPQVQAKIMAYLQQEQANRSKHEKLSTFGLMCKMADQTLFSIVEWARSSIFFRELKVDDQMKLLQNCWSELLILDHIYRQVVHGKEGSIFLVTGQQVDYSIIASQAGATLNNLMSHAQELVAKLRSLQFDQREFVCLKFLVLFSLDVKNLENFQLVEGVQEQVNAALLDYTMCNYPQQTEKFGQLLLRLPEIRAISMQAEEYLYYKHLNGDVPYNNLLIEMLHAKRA
# [25] = target: Steroidogenic factor 1 (Homo sapiens) (UniProt Q13285); assay: inverse agonism at SF1 nuclear receptor – cell-based, luminescence, high throughput, counter-screen for LRH-1 inverse agonist project (AID 651614; in the data active means inhibition above about 44%;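 further: cells cotransfected with StAR promoter reporter and SF1 expression vector; 0% = vehicle on cells with receptor and 100% = vehicle on cells lacking receptor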); settings: cell-based SF1 luciferase reporter, at 3.6 µM, stronger effect = higher value
# Steroidogenic factor 1 (Homo sapiens), sequence (Q13285 whole entry, looked up, the tested form may be a part): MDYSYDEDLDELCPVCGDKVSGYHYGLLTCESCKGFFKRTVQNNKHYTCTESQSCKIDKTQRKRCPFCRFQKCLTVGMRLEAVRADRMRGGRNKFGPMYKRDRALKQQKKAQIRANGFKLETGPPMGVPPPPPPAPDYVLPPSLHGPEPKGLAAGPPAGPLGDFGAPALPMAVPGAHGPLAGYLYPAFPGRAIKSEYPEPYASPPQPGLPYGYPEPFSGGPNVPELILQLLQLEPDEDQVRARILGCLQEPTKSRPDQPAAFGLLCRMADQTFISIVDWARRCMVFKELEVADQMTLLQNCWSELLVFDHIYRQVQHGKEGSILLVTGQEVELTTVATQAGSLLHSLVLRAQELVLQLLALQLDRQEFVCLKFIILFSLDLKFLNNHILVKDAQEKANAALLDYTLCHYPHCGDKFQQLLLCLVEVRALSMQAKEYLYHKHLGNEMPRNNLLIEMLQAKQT
# [26] = compounds suppressing VP16-driven luciferase signal – cell-based, luminescence, high throughput, counter-screen for LRH-1 inverse agonist project (AID 651615; in the data active means inhibition above about 33%); settings: Gal4-VP16 luciferase reporter cells, at 3.6 µM, stronger effect = higher value
# [27] = target: Serine protease HTRA1 (Homo sapiens) (UniProt Q92743); assay: confirming inhibition of human HTRA1 – biochemical, fluorescence polarization, confirmation (AID 540248;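 active means mean inhibition over three repeats above a set limit taken from the earlier primary screen, cut at about 37% in these data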;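 further: 0% = HTRA1 with DMSO and 100% = wells lacking HTRA1; inhibitors block probe binding so polarization drops and inhibition rises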); settings: recombinant HTRA1, FP-rhodamine activity-based probe, at 5.96 µM, stronger effect = higher value
smiles,measurement,setting,value
O=S(=O)([N-]c1nc2ccccc2nc1-[n+]1ccc(Cc2ccccc2)cc1)c1ccc(Br)s1,inhibition,[1],33.4% (active)
same,inhibition,[2],33.7%
CC/C(C)=N/Nc1nc2sc3c(c2c(=O)[nH]1)CC(C)(C)OC3,inhibition,[1],34.7% (active)
same,inhibition,[2],53.8% (active)
O=C(COC(=O)c1ccccc1C(=O)N1CCN(c2ccccc2)CC1)NCc1ccccc1,inhibition,[1],22.1%
same,inhibition,[2],16.5%
CC(C)(C)OC(=O)NCCCC1=CC2=CC(=O)C(C)(OC(=O)c3ccco3)C(=O)C2=CO1 (stereo unspecified),inhibition,[1],26.3%
same,inhibition,[2],36.3%
CCCn1c(C2CCCN2c2nc(-c3ccc(C)cc3)cs2)nc2cc(Cl)c(N3CCCCC3)cc21 (stereo unspecified),inhibition,[1],4.86%
same,inhibition,[2],15.1%
Cc1nn(C(=O)c2ccoc2C)c(N)c1-c1ccccc1,inhibition,[1],1.59%
same,inhibition,[2],-8.2%
same,inhibition,[3],1.71%
same,activation,[4],0.39%
same,activation,[5],2.6%
Fc1ccc2nc(Nc3nc4cc5c(cc4s3)OCO5)sc2c1,inhibition,[6],2.53%
COc1ncnc2c1N=C1CC(C)(C)CC(N)=C1S2,inhibition,[1],144% (active)
same,inhibition,[2],181% (active)
same,inhibition,[3],24.1% (active)
Cc1cc2nc3c(=O)n(Cc4ccccc4)c(=O)[nH]c3nc2cc1N,inhibition,[1],198% (active)
same,inhibition,[7],66.8% (active)
same,inhibition,[8],8.2%
same,inhibition,[9],29.3% (active)
same,inhibition,[10],82.2% (active)
N#CCC(=O)Nc1ccc(C(=O)OCc2ccccc2Oc2ccccc2)cc1,inhibition,[6],-74.3%
O=C(CN1CCN(S(=O)(=O)c2ccc(Br)cc2)CC1)N/N=C/c1cc([N+](=O)[O-])ccc1Cl,inhibition,[6],21%
NNc1nc2cc3c(cc2s1)OCCO3,inhibition,[6],8.82%
COc1ccc(NC(=O)Nc2nnc(N3CCCCC3C)s2)cc1OC (stereo unspecified),inhibition,[6],43.7% (active)
C=C1c2c(Cl)ccc(O)c2C(O)=C2C(=O)[C@]3(O)C(O)=C(C(N)=O)C(=O)[C@@H](N(C)C)[C@@H]3[C@@H](O)C12 (stereo partly specified),inhibition,[1],37.7% (active)
same,inhibition,[2],79% (active)
same,inhibition,[11],102% (active)
same,inhibition,[12],101% (active)
same,inhibition,[13],104% (active)
same,inhibition,[14],102% (active)
same,inhibition,[15],105% (active)
same,inhibition,[16],104% (active)
same,inhibition,[17],-9.22%
same,inhibition,[18],20.7% (active)
O=c1[nH]c(C2CCN(S(=O)(=O)c3ccc(C(F)(F)F)cc3)CC2)nc2c1nnn2Cc1ccc(F)cc1,inhibition,[6],79.1% (active)
Cc1cccn2c(=O)c3cc(C(=O)NCCN4CCOCC4)c(=N)n(Cc4cccnc4)c3nc12,inhibition,[1],55.8% (active)
same,inhibition,[2],65.7% (active)
same,inhibition,[19],22.5%
same,inhibition,[20],20.1%
same,inhibition,[21],24.4%
same,inhibition,[22],17.3%
same,inhibition,[23],21.2%
same,inhibition,[24],57.8% (active)
same,inhibition,[25],49.1% (active)
same,inhibition,[26],28.6%
C=CCOc1ccc(/C=N/NC(=O)c2cc3c(OC)cc(OC)cc3[nH]2)cc1,inhibition,[6],24.4%
Cc1cc2nc3c(=O)n(CCc4ccccc4)c(=O)[nH]c3nc2cc1N,inhibition,[6],44.2% (active)
O=c1ccc2c(-c3ccccc3S(=O)(=O)O)c3ccc(O)c(O)c3oc-2c1O,inhibition,[1],82.9% (active)
same,inhibition,[2],67.6% (active)
same,inhibition,[11],7.55%
same,inhibition,[12],11% (active)
same,inhibition,[13],2.03%
same,inhibition,[27],-1.72%
same,inhibition,[17],-101%
same,inhibition,[18],-20.4%
same,inhibition,[10],-24.3%
COc1cc(/C=N/NC(=S)Nc2cccc(S(=O)(=O)N(C)C)c2)ccc1O,inhibition,[6],14.1%
CCC(C)Nc1nc(N)c([N+](=O)[O-])c(Nc2cc(OC)ccc2OC)n1 (stereo unspecified),inhibition,[6],34.5% (active)
Cc1cc(C)c(/C=C2\C(=O)Nc3ccccc32)[nH]1,inhibition,[1],147% (active)
same,inhibition,[2],168% (active)
same,inhibition,[7],83.6% (active)
same,inhibition,[8],5.65%
same,activation,[4],0.33%
same,activation,[5],7.13% (active)
COc1ccc(N2CC(C(=O)NCCN3C(=O)S/C(=C\c4cccnc4)C3=O)CC2=O)c(OC)c1 (stereo unspecified),inhibition,[1],-1.58%
same,inhibition,[2],-8.97%
same,inhibition,[9],0.49%
